TDP1 inh – qHTS Assay for Inhibitors of Tyrosyl-DNA Phosphodiesterase (TDP1); Tyrosyl-DNA phosphodiesterase 1 (Homo sapiens), Q9NUW8; recombinant TDP1, AlphaScreen DNA substrate cleavage; Potency, µM (top dose mostly 130 µM), inactives show at the highest dose activity change, negative = inhibition, most hits filed as inhibitors; 350,000 tested, 0.28% active; note: potency is the fitted concentration of half-maximal effect; nearly all actives have a fitted effect of over 40% in size
Target sequence (Q9NUW8 whole entry, looked up): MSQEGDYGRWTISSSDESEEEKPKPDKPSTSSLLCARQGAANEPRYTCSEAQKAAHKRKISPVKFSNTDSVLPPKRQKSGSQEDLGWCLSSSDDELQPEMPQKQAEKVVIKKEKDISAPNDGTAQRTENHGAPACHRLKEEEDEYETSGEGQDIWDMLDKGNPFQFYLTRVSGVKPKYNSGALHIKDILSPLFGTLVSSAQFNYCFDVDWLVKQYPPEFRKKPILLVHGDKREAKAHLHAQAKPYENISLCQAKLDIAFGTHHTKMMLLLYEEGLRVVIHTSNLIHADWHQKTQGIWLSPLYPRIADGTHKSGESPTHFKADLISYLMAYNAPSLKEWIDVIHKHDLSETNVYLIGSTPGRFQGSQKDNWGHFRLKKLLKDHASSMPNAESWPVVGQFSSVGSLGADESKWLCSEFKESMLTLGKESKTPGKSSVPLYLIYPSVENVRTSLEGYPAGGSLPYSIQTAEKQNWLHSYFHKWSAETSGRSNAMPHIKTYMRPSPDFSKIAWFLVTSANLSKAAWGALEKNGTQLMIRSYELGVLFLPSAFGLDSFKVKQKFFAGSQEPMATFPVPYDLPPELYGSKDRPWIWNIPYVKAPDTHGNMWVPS
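Steps: enzyme plus compound, 15 min RT; add biotin/phosphotyrosine-FITC oligonucleotide (15 nM final), react 5 min; add donor/acceptor beads (10 ug/ml final), 10 min; read AlphaScreen. Tdp1 at 1 nM final.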
Giardia killer – Small Molecules that selectively kill Giardia lamblia: qHTS; AID 540267, 2011; Giardia lamblia trophozoite viability; activity change, % at 7.66 µM, hits read low; 340,000 tested, 0.15% active; in the data active = activity change below about -80%; inconclusive = between about -30% and that limit;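 note: parasites exposed to compound for two days anaerobically before the ATP read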
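Giardia trophozoites, 100 cells per well, were exposed to compounds for 48 hrs at 37 deg C under anaerobic conditions; viability was then read as ATP content by bioluminescence after 15-30 min at room temperature.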
DT40 TDP1 no CPT – qHTS for Inhibitors of human tyrosyl-DNA phosphodiesterase 1 (TDP1): qHTS in cells in absence of CPT; DT40 Tdp1-/- hTDP1 cells, no CPT, ATP luminescence, 48 h; AID 686978, 2013; Potency, µM (doses to about 46.2 µM), without a hit: top-dose activity change, negative = growth inhibition, usual class: inhibitors; 420,000 tested, 15% active; note: potency is the fitted concentration of half-maximal effect; nearly all actives have a fitted effect of over 55% in size
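A cellular qHTS used chicken DT40 cells lacking endogenous Tdp1 but carrying stably transfected human TDP1. Compounds were applied without camptothecin, and cell growth kinetics were judged by ATP-dependent luminescence after ≥48 hr.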
ELG1 DNA repair – qHTS screen for small molecules that inhibit ELG1-dependent DNA repair in human embryonic kidney (HEK293T) cells expressing luciferase-tagged ELG1; HEK293T ELG1-luciferase reporter, luminescence, 16 h; DNA damage induced by 5-fluorouridine; 330,000 tested, 2.3% active; Potency, µM (titrated, usually from 46.1 µM), without a hit: at the highest dose activity change, negative = inhibition, actives largely listed as inhibitors; AID 504467, 2011; note: potency is the fitted concentration of half-maximal effect; nearly all actives have a fitted effect of over 55% in size
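Cells (2,000 per well) received 5-fluorouridine plus test compound or DMSO and were incubated 16 hr at 37 °C, 5% CO2. Luciferase activity was read by luminescence 30 min after ONE-Glo addition; signal suppression marked inhibition of damage-induced ELG1 function.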
DT40 TDP1 CPT – qHTS for Inhibitors of human tyrosyl-DNA phosphodiesterase 1 (TDP1): qHTS in cells in presence of CPT; 420,000 tested, 12% active; chicken DT40 Tdp1-/-;hTDP1 cells + 20 nM CPT, ATP luminescence, 48 h; AID 686979, 2013; Potency, µM (titrated, usually from 46.2 µM), without a hit: top-dose activity change, negative = growth inhibition, most hits filed as inhibitors; note: potency is the fitted concentration of half-maximal effect; nearly all actives have a fitted effect of over 55% in size
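Chicken DT40 Tdp1-/- cells complemented with human TDP1, 400 cells/well, exposed to compounds plus 20 nM camptothecin for at least 48 h at 37 C; viability read as ATP content by CellTiter-Glo luminescence.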
IL1B secr inh – qHTS for Inhibitors of Inflammasome Signaling: IL-1-beta AlphaLISA Primary Screen; activity change, % at 57.5 µM; AID 743279, 2014; THP-1 LPS/ATP IL-1B secretion, AlphaLISA, 16 h; active compounds read low; 360,000 tested, 4.7% active; in the data active = activity change below about -50%; inconclusive = mostly about -30% to -49%
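THP-1 cells pretreated 1 hr with compounds (up to 57.5 uM final), then stimulated with LPS (250 ng/mL final) plus ATP (1.25 mM final); secreted IL-1B measured by AlphaLISA after 16 hr, decreased signal indicating inhibition.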
* = called active by the depositor; [ ] = another dose, or the depositor's remark. An excerpt weighted towards active compounds, which were near 19% of everything screened. Unless noted, calls come from the whole dose curve; as a rule, active = well fitted curve in the direction sought with a large enough effect; inconclusive = small, poorly fitted or top-dose-only effect, or another doubt; inactive = no such curve, though single readings can be large; an effect the other way counts as inactive or inconclusive. % is set by controls: 0 for no effect and ±100 for the full control effect.

How did CC(=O)Nc1ccc(NC(=O)COC(=O)/C(=C/c2ccccc2)n2nnnc2C)cc1 do in these assays?
TDP1 inh: 0%; Giardia killer: 5; DT40 TDP1 no CPT: 13µM*; ELG1 DNA repair: inconclusive; DT40 TDP1 CPT: 12µM*; IL1B secr inh: -76*

What do the screens show for `O=C(COc1ccc2ccc(=O)oc2c1)NCCN1CCOCC1`?
DT40 TDP1 no CPT: 0%; DT40 TDP1 CPT: 20%; IL1B secr inh: -6

Results for CCOC(=O)N1CCC(n2c(SCC(=O)NCc3ccco3)nc3ccsc3c2=O)CC1 ?
TDP1 inh: 0%; Giardia killer: 13; DT40 TDP1 no CPT: 18µM*; ELG1 DNA repair: inconclusive; DT40 TDP1 CPT: 23µM*; IL1B secr inh: 33

Results for COC(=O)c1cc(Nc2cc(C)c3ccc(O)cc3n2)cc(C(=O)OC)c1 ?
Giardia killer: -8; DT40 TDP1 no CPT: -27%; ELG1 DNA repair: inconclusive; DT40 TDP1 CPT: inconclusive; IL1B secr inh: -65*

How did C=CCN(c1ccccc1OC)S(=O)(=O)c1cccc(C(=O)OCC(=O)N2CCOCC2)c1 do in these assays?
TDP1 inh: 0%; Giardia killer: 4; DT40 TDP1 no CPT: inconclusive; ELG1 DNA repair: -5%; DT40 TDP1 CPT: -25%; IL1B secr inh: 16

Results for Fc1ccc(COc2ccccc2CNCc2ccncc2)cc1 ?
TDP1 inh: 3%; Giardia killer: -15; DT40 TDP1 no CPT: 26µM*; ELG1 DNA repair: 0%; DT40 TDP1 CPT: inconclusive; IL1B secr inh: -4

How did COc1ccc(S(=O)(=O)Nc2ccc(N3CCOCC3)nc2)cc1 do in these assays?
TDP1 inh: 8%; Giardia killer: -1; DT40 TDP1 no CPT: inconclusive; ELG1 DNA repair: inconclusive; DT40 TDP1 CPT: -19%; IL1B secr inh: 14

Results for CCc1ccc(S(=O)(=O)N2c3ccc(C)cc3C3CN(C)CCC32)cc1 (stereo not drawn) ?
TDP1 inh: 1%; Giardia killer: -29; DT40 TDP1 no CPT: inconclusive; ELG1 DNA repair: 8%; DT40 TDP1 CPT: inconclusive; IL1B secr inh: -51*

How did CCCCc1ccc(NC(=O)CSc2nc(=O)[nH]c3c2CCCC3)cc1 do in these assays?
TDP1 inh: 8%; DT40 TDP1 no CPT: inconclusive; DT40 TDP1 CPT: inconclusive

How did CCN(c1ccccc1)S(=O)(=O)c1ccc2ccccc2c1 do in these assays?
Giardia killer: 7; DT40 TDP1 no CPT: -19%; ELG1 DNA repair: -2%; DT40 TDP1 CPT: -4%; IL1B secr inh: 7

How did Cc1cc2nc(-c3ccccc3)c(CC(C)(C)C)n2c(C)c1Br do in these assays?
DT40 TDP1 no CPT: 18µM*; DT40 TDP1 CPT: 15µM*; IL1B secr inh: 99

What do the screens show for `CCSc1nc(N2CCCCC2)c2c(c1C#N)CCCC2`?
TDP1 inh: 2%; Giardia killer: -11; DT40 TDP1 no CPT: 16µM*; ELG1 DNA repair: -3%; DT40 TDP1 CPT: inconclusive; IL1B secr inh: 35

What do the screens show for `O=C1Cn2nnc(-c3ccccc3)c2C2c3ccccc3CCN12` (stereo not drawn)?
DT40 TDP1 no CPT: inconclusive; DT40 TDP1 CPT: inconclusive; IL1B secr inh: 32

What do the screens show for `O=C(c1cc2ccccc2oc1=O)N1CCN(c2ccc(F)cc2)CC1`?
TDP1 inh: -3%; DT40 TDP1 no CPT: inconclusive; DT40 TDP1 CPT: -25%

What do the screens show for `O=c1[nH]cnc2c1c(-c1ccccc1)cn2-c1ccc(Br)cc1`?
TDP1 inh: 3%; Giardia killer: -8; DT40 TDP1 no CPT: 16µM*; ELG1 DNA repair: -22%; DT40 TDP1 CPT: inconclusive; IL1B secr inh: inconclusive

What do the screens show for `O=C(CCCCCNC(=O)N1CCn2c1nc1ccccc12)N[C@@H](Cc1ccccc1)C(=O)O`?
Giardia killer: 2; DT40 TDP1 no CPT: 1%; ELG1 DNA repair: -11%; DT40 TDP1 CPT: 10%; IL1B secr inh: 2

What do the screens show for `N#C/C(=C\c1cccn1S(=O)(=O)c1ccccc1)S(=O)(=O)c1ccc(F)cc1`?
DT40 TDP1 no CPT: -20%; DT40 TDP1 CPT: -12%; IL1B secr inh: 25

Results for O=C(CNC(=O)c1ccc(Cl)cc1Cl)OCc1ccccc1 ?
TDP1 inh: -9%; Giardia killer: 26; DT40 TDP1 no CPT: -1%; ELG1 DNA repair: 12%; DT40 TDP1 CPT: inconclusive; IL1B secr inh: 13

Results for CSc1ncc(C(=O)Nc2ccc(C(C)=O)cc2)c(C)n1 ?
Giardia killer: -5; DT40 TDP1 no CPT: -24%; ELG1 DNA repair: inconclusive; DT40 TDP1 CPT: -29%; IL1B secr inh: -24

What do the screens show for `O=C(Oc1ccc2ccccc2c1)C1CCC1`?
Giardia killer: -4; DT40 TDP1 no CPT: -24%; ELG1 DNA repair: 5%; DT40 TDP1 CPT: -13%; IL1B secr inh: 28

Results for Cc1ccc(-c2nn(-c3cc(N4CCNCC4)ccc3[N+](=O)[O-])c(=O)c3ccccc23)cc1 ?
TDP1 inh: 7%; Giardia killer: -2; DT40 TDP1 no CPT: 4.1µM*; ELG1 DNA repair: -10%; DT40 TDP1 CPT: 3.7µM*; IL1B secr inh: -182*

What do the screens show for `Cc1cc(C(=O)CN2C(=O)C3CC=CCC3C2=O)c(C)n1-c1ccccc1` (stereo not drawn)?
TDP1 inh: 6%; Giardia killer: -23; DT40 TDP1 no CPT: 23µM*; ELG1 DNA repair: inconclusive; DT40 TDP1 CPT: 23µM*; IL1B secr inh: 0

Results for CC1Cc2ccccc2N1c1ncnc(N)c1[N+](=O)[O-] (stereo not drawn) ?
TDP1 inh: 2%; Giardia killer: inconclusive; DT40 TDP1 no CPT: 1.5µM*; ELG1 DNA repair: 1.5µM*; DT40 TDP1 CPT: 4.1µM*; IL1B secr inh: -92*

How did CCc1cc(C(=O)N2CCCC(CCC(=O)N3CCN(c4ccccn4)CC3)C2)no1 (stereo not drawn) do in these assays?
TDP1 inh: -1%; Giardia killer: 2; DT40 TDP1 no CPT: inconclusive; ELG1 DNA repair: inconclusive; DT40 TDP1 CPT: -4%; IL1B secr inh: 0

Compound activity from PubChem BioAssay.
